From article PMC11062922 (Nature Chemical Biology, 2023)
Like-named read-outs stand apart in the source and are kept apart here.

Assays:
Design in all cases: species or system human, MV4-11 + K-562 + COLO205 + SK-N-BE2 + OVCAR-8
[1] = tested on: ACVR1B; conditions: read-out: apparent Kd, n = 1
[2] = tested on: ACVR1; conditions: read-out: apparent Kd, compound concentrations: 100 nM and 1000 nM (sheet 'Samples'), n = 1
[3] = tested on: ACVR2B; conditions: read-out: apparent Kd; compound concentrations: 100 nM and 1000 nM (sheet 'Samples'), CATDS: 2.6273503134627601E-2; n = 1
[4] = tested on: BCR; conditions: read-out: apparent Kd; compound concentrations: 100 nM and 1000 nM (sheet 'Samples'), CATDS: 2.1537689296735201E-2; n = 1
[5] = tested on: BMPR1B; conditions: read-out: apparent Kd; compound concentrations: 100 nM and 1000 nM (sheet 'Samples'), CATDS: 2.4616373356857599E-2; n = 1
[6] = tested on: BRAF; conditions: read-out: apparent Kd; compound concentrations: 100 nM and 1000 nM (sheet 'Samples'), CATDS: 1.9586867815954801E-2; n = 1
[7] = tested on: BUB1; conditions: read-out: apparent Kd; compound concentrations: 100 nM and 1000 nM (sheet 'Samples'), CATDS: 2.2537896529622702E-2; n = 1
[8] = tested on: CIT; conditions: read-out: apparent Kd; compound concentrations: 100 nM and 1000 nM (sheet 'Samples'), CATDS: 2.75730146177765E-2; n = 1
[9] = tested on: CSNK1A1; conditions: read-out: apparent Kd, compound concentrations: 100 nM and 1000 nM (sheet 'Samples'), n = 1
[10] = tested on: CSNK1D; conditions: read-out: apparent Kd, compound concentrations: 100 nM and 1000 nM (sheet 'Samples'), n = 1
[11] = tested on: CSNK1E; conditions: read-out: apparent Kd, compound concentrations: 100 nM and 1000 nM (sheet 'Samples'), n = 1
[12] = tested on: EPHA1; conditions: read-out: apparent Kd; compound concentrations: 100 nM and 1000 nM (sheet 'Samples'), CATDS: 3.1864310867846697E-2; n = 1
[13] = tested on: FRK; conditions: read-out: apparent Kd; compound concentrations: 100 nM and 1000 nM (sheet 'Samples'), CATDS: 4.4669706945154999E-2; n = 1
[14] = tested on: FYN; conditions: read-out: apparent Kd; compound concentrations: 100 nM and 1000 nM (sheet 'Samples'), CATDS: 2.2205933689287499E-2; n = 1
[15] = tested on: MAPK14; conditions: read-out: apparent Kd, compound concentrations: 100 nM and 1000 nM (sheet 'Samples'), n = 1
[16] = tested on: MAPK9; conditions: read-out: apparent Kd, compound concentrations: 100 nM and 1000 nM (sheet 'Samples'), n = 1
[17] = tested on: MAPKAPK2; conditions: read-out: apparent Kd, compound concentrations: 100 nM and 1000 nM (sheet 'Samples'), n = 1
[18] = tested on: PKN3; conditions: read-out: apparent Kd; compound concentrations: 100 nM and 1000 nM (sheet 'Samples'), CATDS: 0.20654584562915099; n = 1
[19] = tested on: PRKCI; conditions: read-out: apparent Kd; compound concentrations: 100 nM and 1000 nM (sheet 'Samples'), CATDS: 3.04574994167322E-2; n = 1
[20] = tested on: PRKD2; conditions: read-out: apparent Kd, compound concentrations: 100 nM and 1000 nM (sheet 'Samples'), n = 1
[21] = tested on: PTK6; conditions: read-out: apparent Kd; compound concentrations: 100 nM and 1000 nM (sheet 'Samples'), CATDS: 3.9660106147075401E-2; n = 1
[22] = tested on: RET; conditions: read-out: apparent Kd; compound concentrations: 100 nM and 1000 nM (sheet 'Samples'), CATDS: 0.10726511440353401; n = 1
[23] = tested on: RIPK2; conditions: read-out: apparent Kd, compound concentrations: 100 nM and 1000 nM (sheet 'Samples'), n = 1
[24] = tested on: RIPK3; conditions: read-out: apparent Kd; compound concentrations: 100 nM and 1000 nM (sheet 'Samples'), CATDS: 5.5820006344930999E-2; n = 1
[25] = tested on: RPS6KB1; conditions: read-out: apparent Kd; compound concentrations: 100 nM and 1000 nM (sheet 'Samples'), CATDS: 1.9963914199749098E-2; n = 1
[26] = tested on: SIK2; conditions: read-out: apparent Kd; compound concentrations: 100 nM and 1000 nM (sheet 'Samples'), CATDS: 2.1322969574131299E-2; n = 1
[27] = tested on: SIK3; conditions: read-out: apparent Kd; compound concentrations: 100 nM and 1000 nM (sheet 'Samples'), CATDS: 2.2436255384138602E-2; n = 1
[28] = tested on: SLK; conditions: read-out: apparent Kd; compound concentrations: 100 nM and 1000 nM (sheet 'Samples'), CATDS: 3.1142117408046201E-2; n = 1
[29] = tested on: STK10; conditions: read-out: apparent Kd; compound concentrations: 100 nM and 1000 nM (sheet 'Samples'), CATDS: 2.2718990110139101E-2; n = 1
[30] = tested on: TGFBR1; conditions: read-out: apparent Kd, n = 1
[31] = tested on: TGFBR2; conditions: read-out: apparent Kd; compound concentrations: 100 nM and 1000 nM (sheet 'Samples'), CATDS: 8.8931452038097006E-2; n = 1
[32] = tested on: TNIK; conditions: read-out: apparent Kd; compound concentrations: 100 nM and 1000 nM (sheet 'Samples'), CATDS: 1.9385936597074001E-2; n = 1
[33] = tested on: DDR1; conditions: read-out: apparent Kd; compound concentrations: 100 nM and 1000 nM (sheet 'Samples'), CATDS: 4.72879881828875E-2; n = 1
[34] = tested on: DDR2; conditions: read-out: apparent Kd; compound concentrations: 100 nM and 1000 nM (sheet 'Samples'), CATDS: 3.7607039392505398E-2; n = 1
[35] = tested on: GAK; conditions: read-out: apparent Kd; compound concentrations: 100 nM and 1000 nM (sheet 'Samples'), CATDS: 4.4963876201462499E-2; n = 1
[36] = tested on: MAPK10; conditions: read-out: apparent Kd; compound concentrations: 100 nM and 1000 nM (sheet 'Samples'), CATDS: 4.8287227118758103E-2; n = 1
[37] = tested on: MAPK11; conditions: read-out: apparent Kd; compound concentrations: 100 nM and 1000 nM (sheet 'Samples'), CATDS: 4.7431075480448899E-2; n = 1
[38] = tested on: CDC42; conditions: read-out: apparent Kd; compound concentrations:100 nM and 1000 nM (sheet 'Samples'); n = 1
[39] = compound concentrations:100 nM and 1000 nM (sheet 'Samples')

CC(C)(CN)c1nc(-c2ccc(Cl)c(O)c2)c(-c2ccncc2)[nH]1.O=C(O)C(F)(F)F [SB-477794-AAA]
potency estimated from few doses ([1]; compound concentrations: 100 nM and 1000 nM (sheet 'Samples'), CATDS: 5.2307110654739801E-2): 55.4 nM
potency estimated from few doses ([2]; CATDS: 1.9559764953072701E-2): 1330 nM
potency estimated from few doses [3]: 388 nM
potency estimated from few doses [4]: 833 nM
potency estimated from few doses [5]: 488 nM
potency estimated from few doses [6]: 1320 nM
potency estimated from few doses [7]: 687 nM
potency estimated from few doses [8]: 330 nM
potency estimated from few doses ([9]; CATDS: 2.3707563911338599E-2): 562 nM
potency estimated from few doses ([10]; CATDS: 4.2810001426460499E-2): 92.5 nM
potency estimated from few doses ([11]; CATDS: 3.2440470018423401E-2): 199 nM
potency estimated from few doses [12]: 210 nM
potency estimated from few doses [13]: 82.8 nM
potency estimated from few doses [14]: 730 nM
potency estimated from few doses ([15]; CATDS: 3.89835717032921E-2): 119 nM
potency estimated from few doses ([16]; CATDS: 1.8300020860960699E-2): 2000 nM
potency estimated from few doses ([17]; CATDS: 2.4524702318677E-2): 495 nM
potency estimated from few doses [18]: 2.21 nM
potency estimated from few doses [19]: 241 nM
potency estimated from few doses ([20]; CATDS: 2.0032181023514398E-2): 1170 nM
potency estimated from few doses [21]: 113 nM
potency estimated from few doses [22]: 9.97 nM
potency estimated from few doses ([23]; CATDS: 0.143338451264474): 5.13 nM
potency estimated from few doses [24]: 47.1 nM
potency estimated from few doses [25]: 1200 nM
potency estimated from few doses [26]: 871 nM
potency estimated from few doses [27]: 699 nM
potency estimated from few doses [28]: 225 nM
potency estimated from few doses [29]: 665 nM
potency estimated from few doses ([30]; compound concentrations: 100 nM and 1000 nM (sheet 'Samples'), CATDS: 5.82262421070339E-2): 42.5 nM
potency estimated from few doses [31]: 15.4 nM
potency estimated from few doses [32]: 1400 nM

CN1CCN(CCCNc2nccc(-c3c(-c4ccc(F)cc4)nn4cc(C(N)=O)ccc34)n2)CC1 [GW622475X]
potency estimated from few doses ([1]; compound concentrations: 100 nM and 1000 nM (sheet 'Samples'), CATDS: 0.21340745676279499): 16.5 nM
potency estimated from few doses ([2]; CATDS: 4.9335047128928999E-2): 488 nM
potency estimated from few doses ([9]; CATDS: 5.98915782601789E-2): 252 nM
potency estimated from few doses ([10]; CATDS: 0.221506901273927): 15.6 nM
potency estimated from few doses ([11]; CATDS: 9.6112931202447002E-2): 72.3 nM
potency estimated from few doses [33]: 576 nM
potency estimated from few doses [34]: 1900 nM
potency estimated from few doses [35]: 712 nM
potency estimated from few doses [36]: 530 nM
potency estimated from few doses [37]: 569 nM
potency estimated from few doses ([15]; CATDS: 0.132847798162957): 36.9 nM
potency estimated from few doses ([16]; CATDS: 6.4628535375358898E-2): 200 nM
potency estimated from few doses ([17]; CATDS: 0.150637698751246): 29.3 nM
potency estimated from few doses ([20]; CATDS: 3.69212062314868E-2): 2180 nM
potency estimated from few doses ([23]; CATDS: 5.3537616523073803E-2): 363 nM
potency estimated from few doses ([30]; compound concentrations: 100 nM and 1000 nM (sheet 'Samples'), CATDS: 8.1591289102362505E-2): 107 nM

Cl.NC(=O)c1ccc(-c2nc(-c3ccccn3)c(-c3ccc4c(c3)OCO4)[nH]2)cc1 [SB-431542-A]
potency estimated from few doses [1, 39]: 1140 nM
potency estimated from few doses [38]: 731 nM
potency estimated from few doses [30, 39]: 946 nM
